Laboratory results published in PubChem BioAssay.
Several values for one entry are separate records, joined by “and”; a condition that tells them apart may be missing. Equal entries are not always repeated. More than one record can exist for a structure, and the calls need not agree. Activity calls are given as the source filed them.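 The calls were made as follows, unless noted: active = compounds whose cell count with miR-34 switched on is under 0.7 times the count with it off; inactive = the rest.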

Key:
[1] = sensitizers of A549 cells to miR-34 induction, primary screen, imaging, A549 dox-inducible miR-34, nuclei and caspase counts (AID 1347080); conditions: A549 miR-34 inducible, Hoechst nuclei count, 48 h
[2] = survival rescue of mitochondrial mutant cells in low glucose, primary screen, MELAS cybrids, Rieske KO mouse fibroblasts, CellTiter-Glo (AID 1508586;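 active = mean z-score across replicates of 1.96 or higher in either the MELAS or the Rieske mutant cell line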;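 also: z relative to plate mean and SD of compound and empty wells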)
[3] = molecular target: NAD(+) hydrolase SARM1 (Homo sapiens) (UniProt Q6SZW1); test: SARM1 TIR NADase inhibitors, cell lysate, NAD-Glo luminescence (AID 1508614;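 active = compound whose remaining NAD level is above about 45 nM, limit read from the data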;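 also: higher remaining NAD means stronger inhibition of SARM1 NADase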); conditions: SAM-TIR HEK293T lysate NADase, at 1 µM, stronger effect = higher value
[4] = molecular target: Mitogen-activated protein kinase 7 (Homo sapiens) (UniProt Q13164); test: ERK5 transactivation activators in reporter cells, primary screen, cell-based, HTS (AID 1508626;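 active = luciferase signal above three times the same-plate solvent-only control wells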;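 also: luciferase driven by Gal4-ERK5 fusion binding five Gal4 sites before minimal TATA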); conditions: HeLa Gal4-ERK5 transactivation, 18 h, at 5 µM, stronger effect = higher value
[5] = viability rescue of complex I mutant cybrids, primary screen, cell-based, galactose medium, ATP luminescence (AID 1645843;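 active = z-score of at least 1.8 in each of two replicates, scored against plate mean and spread of sample wells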;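 also: positive z means more ATP and so rescue of galactose-driven cybrid death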); conditions: complex I mutant cybrid cells, 72 h, stronger effect = higher value
[6] = LFS_MB_P medulloblastoma growth inhibition, cell-based, chromothripsis tumors, cisplatin or BGB combos (AID 1671449; in the data active = inhibition above about 80%;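 also: cells exposed for 96 hours; 0% = vehicle DMSO and 100% = killing by high DMSO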); conditions: LFS_MB_P medulloblastoma cells
[7] = HDN33 neuroblastoma growth inhibition, cell-based, chromothripsis tumors, cisplatin or BGB combos (AID 1671450; in the data active = inhibition above about 80%;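 also: cells exposed to compound for four days; 0% = vehicle DMSO and 100% = cell killing by high DMSO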); conditions: HDN33 neuroblastoma cells, stronger effect = higher value
[8] = ICB984 medulloblastoma cell growth inhibition, synergistic combos for chromothripsis tumors, cisplatin or BGB combos (AID 1671451; call rule not given here;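 also: cells exposed for 96 hours before readout; 0% = vehicle DMSO and 100% = killing by high DMSO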); conditions: ICB984 medulloblastoma cells, drug combinations, stronger effect = higher value
[9] = LFS_MB_1R medulloblastoma cell growth inhibition, synergistic combos for chromothripsis tumors, cisplatin or BGB combos (AID 1671452; in the data active = inhibition above about 80%;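 also: cells exposed for 96 hours before readout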); conditions: LFS_MB_1R medulloblastoma cells, stronger effect = higher value
[10] = HTB85 osteosarcoma cell growth inhibition, synergistic combos for chromothripsis tumors, BGB or cisplatin IC20 combos (AID 1671453; in the data active = inhibition above about 80%;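 also: cells exposed for 96 hours before readout; 0% = vehicle DMSO and 100% = high DMSO killing control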); conditions: HTB85 osteosarcoma cells, drug combinations, stronger effect = higher value
[11] = CRL2098 osteosarcoma cell growth inhibition, synergistic combos for chromothripsis tumors, BGB or cisplatin IC20 combos (AID 1671454; in the data active = inhibition above about 80%;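 also: cells exposed for 96 h before readout; 0% = vehicle DMSO and 100% = killing by high DMSO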); conditions: CRL2098 osteosarcoma cells, drug combinations, stronger effect = higher value
[12] = HD-MB03 medulloblastoma cell growth inhibition, synergistic combos for chromothripsis tumors, BGB or cisplatin IC20 combos (AID 1671455; in the data active = inhibition above about 83%;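 also: 0% = vehicle DMSO and 100% = high DMSO as cytotoxic control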); conditions: HD-MB03 medulloblastoma cells, stronger effect = higher value
[13] = stronger effect = lower value, cell number ratio, induced over uninduced
[14] = measured here: relative caspase fold change +Dox/-Dox
[15] = measured here: total cells with miR-34 induction, stronger effect = lower value
[16] = measured here: total cells without miR-34 induction
[17] = MELAS cybrid survival, CellTiter-Glo 48 h, stronger effect = higher value
[18] = Rieske KO mouse fibroblast survival, CellTiter-Glo 72 h
[19] = measured here: combination with BGB IC40, at 0.05 µM

Sequence of NAD(+) hydrolase SARM1 (Homo sapiens) (Q6SZW1 whole entry, looked up, the tested form may be a part): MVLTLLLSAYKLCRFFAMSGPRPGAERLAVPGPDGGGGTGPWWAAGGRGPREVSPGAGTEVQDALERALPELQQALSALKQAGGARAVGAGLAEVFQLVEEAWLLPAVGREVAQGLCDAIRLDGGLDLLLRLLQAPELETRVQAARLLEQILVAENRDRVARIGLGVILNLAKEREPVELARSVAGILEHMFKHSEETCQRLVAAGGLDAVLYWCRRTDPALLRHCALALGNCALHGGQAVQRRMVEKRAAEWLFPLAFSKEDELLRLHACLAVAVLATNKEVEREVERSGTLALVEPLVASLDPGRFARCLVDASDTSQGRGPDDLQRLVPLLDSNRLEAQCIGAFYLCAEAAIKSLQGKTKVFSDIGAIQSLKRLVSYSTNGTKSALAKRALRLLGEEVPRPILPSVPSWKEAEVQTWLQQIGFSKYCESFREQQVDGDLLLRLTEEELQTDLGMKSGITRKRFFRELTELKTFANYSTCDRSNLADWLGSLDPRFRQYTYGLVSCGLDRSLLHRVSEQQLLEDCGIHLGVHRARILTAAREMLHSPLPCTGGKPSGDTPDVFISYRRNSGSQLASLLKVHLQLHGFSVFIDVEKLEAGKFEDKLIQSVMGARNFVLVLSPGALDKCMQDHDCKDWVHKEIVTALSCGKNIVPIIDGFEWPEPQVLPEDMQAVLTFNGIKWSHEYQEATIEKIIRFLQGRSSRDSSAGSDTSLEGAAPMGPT
Sequence of Mitogen-activated protein kinase 7 (Homo sapiens) (Q13164 whole entry, looked up, the tested form may be a part): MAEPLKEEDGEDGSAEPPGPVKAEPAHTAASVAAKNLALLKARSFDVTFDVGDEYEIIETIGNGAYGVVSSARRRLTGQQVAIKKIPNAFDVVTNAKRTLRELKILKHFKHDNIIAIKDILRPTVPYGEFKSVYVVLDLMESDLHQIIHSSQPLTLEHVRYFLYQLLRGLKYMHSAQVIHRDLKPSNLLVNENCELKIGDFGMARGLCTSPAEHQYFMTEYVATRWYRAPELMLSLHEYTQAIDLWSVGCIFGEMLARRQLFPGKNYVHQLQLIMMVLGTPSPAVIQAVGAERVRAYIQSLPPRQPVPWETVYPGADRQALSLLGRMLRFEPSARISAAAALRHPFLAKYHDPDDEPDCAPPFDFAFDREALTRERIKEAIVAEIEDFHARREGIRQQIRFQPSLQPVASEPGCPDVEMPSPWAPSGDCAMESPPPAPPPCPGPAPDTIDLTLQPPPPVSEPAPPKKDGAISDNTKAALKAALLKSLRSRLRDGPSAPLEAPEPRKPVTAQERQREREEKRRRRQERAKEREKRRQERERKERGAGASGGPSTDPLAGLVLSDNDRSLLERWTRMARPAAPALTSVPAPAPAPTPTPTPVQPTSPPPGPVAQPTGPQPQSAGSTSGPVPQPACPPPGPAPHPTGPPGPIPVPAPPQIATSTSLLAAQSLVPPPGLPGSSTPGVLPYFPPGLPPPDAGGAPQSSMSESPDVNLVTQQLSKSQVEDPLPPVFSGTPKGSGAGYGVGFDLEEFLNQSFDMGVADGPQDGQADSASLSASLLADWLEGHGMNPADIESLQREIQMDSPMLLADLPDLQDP

CN(C)/N=N/c1nc[nH]c1C(N)=O
fold change [1, 13]: 0.938 (inactive) and 0.895 (inactive) | fold change [1, 14]: 1.29 and 2.08 | cell count [1, 15]: 11400 and 9140 | cell count [1, 16]: 12200 and 10200 | z-score [2, 17]: 0.302 (inactive) | z-score [2, 18]: 0.971 | remaining NAD [3]: 10 nM (inactive) | luciferase signal [4]: 28 AU (inactive) | z-score [5]: -1.27 (inactive) | inhibition ([6]; at 0.5 µM, stronger effect = higher value): -23.9% (inactive) and -10.4% (inactive) | inhibition ([6]; measured here: combination with BGB IC20, at 0.005 µM): 22.6% and -26.8% | inhibition ([6]; measured here: combination with BGB IC40, at 0.005 µM): -4.64% and -12.1% | inhibition [6, 19]: 6.08% and -27.5% | inhibition ([6]; measured here: combination with cisplatin, at 0.5 µM, stronger effect = higher value): -35.1% and -31.1% | inhibition ([6]; measured here: combination with cisplatin, at 5 µM, stronger effect = higher value): -14.4% and -39% | inhibition ([7]; BGB combo, at 5 µM): 18.6% and -37% | inhibition ([7]; at 0.5 µM): 0.39% (inactive) and -45.8% (inactive) | inhibition ([7]; cisplatin combo, at 5 µM): 25.6% and -37.1% | inhibition ([7]; measured here: with BGB IC20 combination, at 0.5 µM): -1.18% and -51% | inhibition ([7]; measured here: with cisplatin IC20 combination, at 0.5 µM): -5.95% and -47.5% | inhibition ([7]; single agent, at 5 µM): 47.2% and 2.95% | inhibition ([8]; BGB IC20 combo, at 0.005 µM): 0.732% and 6.78% | inhibition ([8]; BGB IC40 combo, at 0.005 µM): -12.9% and -11.7% | inhibition ([8]; BGB IC40 combo, at 0.05 µM): 12.2% and -40.2% | inhibition ([8]; at 0.5 µM): -9.82% (inactive) and -15.2% (inactive) | inhibition ([8]; cisplatin combo, at 0.05 µM): 9.76% and -45.2% | inhibition ([8]; cisplatin combo, at 0.5 µM): -14.5% and -8.2% | inhibition ([8]; cisplatin combo, at 5 µM): -16% and -22.9% | inhibition ([8]; measured here: 5 uM single agent, at 5 µM): -26.7% and -20.4% | inhibition ([9]; at 0.5 µM): -6.85% (inactive) and -29.4% (inactive) | inhibition [9, 19]: -7.35% and -52.3% | inhibition ([9]; measured here: combination with cisplatin, at 0.5 µM): 9.4% and -47.7% | inhibition ([9]; measured here: combination with cisplatin, at 5 µM): 3.18% and -94.1% | inhibition ([10]; at 0.5 µM): -1.95% (inactive) and -35.1% (inactive) | inhibition ([10]; measured here: with BGB IC20, at 0.5 µM): 3.62% and -33.2% | inhibition ([10]; measured here: with BGB IC20, at 5 µM): -31.2% and -31.5% | inhibition ([10]; measured here: with cisplatin IC20, at 0.5 µM): -17.3% and -45.8% | inhibition ([10]; measured here: with cisplatin IC20, at 5 µM): -16% and -61.7% | inhibition ([10]; single agent, at 5 µM): -8.44% and -20.4% | inhibition ([11]; at 0.5 µM): -3.56% (inactive) and -92.1% (inactive) | inhibition ([11]; measured here: combination with BGB at IC20, at 0.5 µM): -50.1% and -47.1% | inhibition ([11]; measured here: combination with cisplatin at IC20, at 0.5 µM): 34.4% and -173% | inhibition ([12]; at 0.5 µM): 0.8% (inactive) and -6.95% (inactive) | inhibition ([12]; measured here: combo with BGB at IC20, at 0.5 µM): 4.98% and -8.86% | inhibition ([12]; measured here: combo with cisplatin at IC20, at 0.5 µM): -6.17% and -0.723%

O=C1c2ccccc2C(=O)c2c1ccc(O)c2O
fold change [1, 13]: 0.918 (inactive) | fold change [1, 14]: 1.48 | cell count [1, 15]: 8090 | cell count [1, 16]: 8800 | z-score [2, 17]: -0.0543 (inactive) | z-score [2, 18]: -0.449 | luciferase signal [4]: 36 AU (inactive)

COc1cc(C(=O)NCc2ccc(OCCN(C)C)cc2)cc(OC)c1OC
fold change [1, 13]: 0.938 (inactive) and 0.925 (inactive) and 0.912 (inactive) | fold change [1, 14]: 0.8 and 0.443 and 2.44 | cell count [1, 15]: 8110 and 8000 and 11800 | cell count [1, 16]: 8650 and 12900 | z-score [2, 17]: 3.55 (active) and 0.307 (inactive) | z-score [2, 18]: -0.723 and -0.201 | remaining NAD [3]: 10 nM (inactive) | luciferase signal [4]: 48 AU (inactive) | z-score [5]: 0.17 (inactive)

CN1CCN(c2c(F)cc3c(=O)c(C(=O)O)cn4c3c2SCC4)CC1
fold change [1, 13]: 0.974 (inactive) and 0.992 (inactive) and 0.895 (inactive) | fold change [1, 14]: 0.702 and 1.33 and 0.919 | cell count [1, 15]: 7420 and 9770 and 9480 | cell count [1, 16]: 7610 and 9850 and 10600 | z-score [2, 17]: 0.206 (inactive) and 0.665 (inactive) | z-score [2, 18]: 0.617 and -0.349 | remaining NAD [3]: 10 nM (inactive) | z-score [5]: -0.175 (inactive) and 0.05 (inactive)

CN1CCCCC1CCN1c2ccccc2Sc2ccc(S(C)=O)cc21 (configuration not stated)
fold change [1, 13]: 0.812 (inactive) and 0.898 (inactive) and 0.879 (inactive) | fold change [1, 14]: 1.32 and 2.22 and 1.93 | cell count [1, 15]: 7930 and 7130 and 7860 | cell count [1, 16]: 9770 and 7940 and 8940 | z-score [2, 17]: 0.0731 (inactive) and 0.00466 (inactive) | z-score [2, 18]: -0.192 and -0.653 | remaining NAD [3]: 10 nM (inactive) | z-score [5]: 0.175 (inactive) and 0.14 (inactive)
